# Screens from PubChem.
# MsrA inhibitor: bovine MsrA inhibition; AID 651718; 360,000 compounds, 0.75% hits; inhibition, % at 15.5 µM; purified bovine MsrA, absorbance read-out; in the data active = inhibition above about 4.5%;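 also: 0% = vehicle wells with enzyme and 100% = reference inhibitor wells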
# MsrA act: activates bovine MsrA enzyme. AID 602163. 360,000 compounds, 0.3% hits. activation, % at 10.6 µM. purified bovine MsrA, absorbance read-out; in the data active = activation above about 7.5%;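 also: 0% = vehicle and 100% = reference activator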
# GC-B act: GC-B (human) receptor activation; activation, % at 10 µM; HEK293-GC-B cells, CNP EC30, cGMP TR-FRET; 0% at EC30 CNP, 100% saturating CNP; P20594; 370,000 compounds, 0.11% hits;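 active = activation at 10 µM reaching about 35% in either raw or pattern-adjusted values, limit read from the data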
# NPR1 activator: GC-A (human) enzyme activation; HEK293 GC-A cells, cGMP TR-FRET, EC30 ANP; 0% at EC30 ANP, 100% saturating ANP; 370,000 compounds, 0.14% hits; P16066; activation, % at 10 µM; in the data active = activation above about 40%
# Target sequence (P16066 whole entry, looked up): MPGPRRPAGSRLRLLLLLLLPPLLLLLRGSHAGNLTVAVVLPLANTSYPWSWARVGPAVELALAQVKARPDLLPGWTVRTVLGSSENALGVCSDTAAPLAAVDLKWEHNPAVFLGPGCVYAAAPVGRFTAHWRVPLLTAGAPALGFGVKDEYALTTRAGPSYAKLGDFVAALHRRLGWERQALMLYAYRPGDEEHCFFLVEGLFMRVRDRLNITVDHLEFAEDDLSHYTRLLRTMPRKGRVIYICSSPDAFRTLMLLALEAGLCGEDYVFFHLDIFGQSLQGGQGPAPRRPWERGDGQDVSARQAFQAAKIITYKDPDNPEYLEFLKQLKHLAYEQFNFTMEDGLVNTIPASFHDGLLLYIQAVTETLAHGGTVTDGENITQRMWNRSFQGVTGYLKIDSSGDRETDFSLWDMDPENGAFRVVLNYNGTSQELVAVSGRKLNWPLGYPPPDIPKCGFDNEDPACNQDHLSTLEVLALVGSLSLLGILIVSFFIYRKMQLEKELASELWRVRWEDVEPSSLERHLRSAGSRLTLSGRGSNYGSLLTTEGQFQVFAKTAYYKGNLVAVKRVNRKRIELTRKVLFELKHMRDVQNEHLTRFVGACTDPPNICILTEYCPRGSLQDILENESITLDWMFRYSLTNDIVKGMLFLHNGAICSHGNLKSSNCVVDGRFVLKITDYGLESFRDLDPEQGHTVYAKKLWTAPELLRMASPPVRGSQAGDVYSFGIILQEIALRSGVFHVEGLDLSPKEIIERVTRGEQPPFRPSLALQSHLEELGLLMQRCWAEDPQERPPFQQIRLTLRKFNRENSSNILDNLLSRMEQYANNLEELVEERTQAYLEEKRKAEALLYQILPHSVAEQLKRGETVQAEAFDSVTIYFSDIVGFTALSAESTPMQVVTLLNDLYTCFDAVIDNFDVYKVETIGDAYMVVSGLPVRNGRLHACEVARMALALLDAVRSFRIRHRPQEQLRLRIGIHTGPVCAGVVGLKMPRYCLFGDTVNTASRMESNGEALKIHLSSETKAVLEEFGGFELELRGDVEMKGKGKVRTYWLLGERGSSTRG
# m5-HT2A agonist: activates the mouse 5-HT2A serotonin receptor; P35363; CHO-K1 mHTR2A beta-arrestin complementation, luminescence; percent of 30 µM serotonin response; activation, % at 7.6 µM; 360,000 compounds, 0.66% hits; AID 624169;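 active = activation above a run cutoff, the mean activation of all tested compounds plus 3 SD, cut at about 14% in these data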;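 also: 0% = plate median of compound wells and 100% = 30 µM serotonin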
# MOR ag counter: OPRM1 agonism in mouse HTR2A counterscreen; shares compounds with m5-HT2A agonist; U2OS OPRM1 beta-arrestin PathHunter, luminescence; DMSO 0%, DAMGO 9.3 µM 100%; activation, % at 9.3 µM; 2,300 compounds, 5.3% hits; AID 624380;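 active = mean activation above the mean of DMSO-only wells plus 3 SD, cut at about 0.5% in these data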
# m5-HT2A ag conf: confirmation of mouse HTR2A serotonin receptor agonists | shares compounds with m5-HT2A agonist | CHO-K1 PathHunter beta-arrestin recruitment, luminescence; DMSO 0%, 30 µM serotonin 100% | activation, % at 7.6 µM | 2,300 compounds, 19% hits | AID 624381;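 active = mean activation across triplicates above the hit threshold derived in the original primary screen, cut at about 15% in these data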
# * marks the source's active call; other numbers are inactive results; nt = not tested or not shown. Compounds with a hit are over-represented: about 1.8% of the library has one in this group of screens.
SMILES,MsrA inhibitor,MsrA act,GC-B act,NPR1 activator,m5-HT2A agonist,MOR ag counter,m5-HT2A ag conf
Clc1ccc(CNCCc2ccc3c(c2)OCO3)cc1,-1,1,-11,-14,2,nt,nt
CNCCc1ccc(O)c(O)c1,2,-3,2,3,28*,0,161*
COc1ccc(CN2Cc3cc(-c4ccc(OC)cc4)ccc3-n3nncc3C2)cc1,0,-3,-3,1,-5,nt,nt
CCOC(=O)c1ccc(N=C(C)c2c(O)[nH]c(=O)[nH]c2=O)cc1,1,-2,-2,-1,4,nt,nt
CC1=C(C)CC2(C(=O)NC(=O)NC2=O)C(C)C1 (stereo not drawn),0,-3,-1,0,8,nt,nt
COc1cccc(CNCCc2c[nH]c3ccccc23)c1,3,0,-15,-20,32*,0,34*
COc1cccc(CNCCc2ccc(F)cc2)c1,0,0,-12,-15,8,nt,nt
Cc1cc(O)c2c(C)c(CC(=O)N3C[C@H]4C[C@@H](C3)c3cccc(=O)n3C4)c(=O)oc2c1,2,-1,-6,4,19*,-1,-3
N=c1c2c(-c3ccccc3)c(-c3ccccc3)n(Cc3ccccc3)c2ncn1C1CCC(O)CC1 (stereo not drawn),nt,nt,-9,-25,nt,nt,nt
c1ccc2oc(N3CCNCC3)nc2c1,3,1,6,2,29*,0,11
Fc1ccccc1CNCCc1ccc2c(c1)OCO2,0,-3,6,-6,21*,-1,13
CNc1cc(N2CCNCC2)ccc1[N+](=O)[O-],2,-2,-2,0,14,nt,nt
COP(=O)(OC)C1(Nc2ccc(C)cc2)CCCCC1,-1,-8,1,-2,15*,-1,-3
Cc1ccccc1CN1Cc2cnnn2-c2ccccc2C1C#N (stereo not drawn),0,1,-3,1,3,nt,nt
S=C=Nc1cccc(C2(N3CCCCC3)CCCCC2)c1,0,-4,-2,-1,24*,nt,0
O=C(NN=Cc1ccc(N(CCCl)CCCl)cc1)c1cc(=O)[nH]c(=O)[nH]1,4,1,4,8,18*,-1,-2
CCCN(CCC)C1CCc2ccc(O)cc2C1 (stereo not drawn),-1,1,2,-2,60*,0,179*
COc1ccc2[nH]cc(CCNCc3cccnc3)c2c1,-1,-4,2,-2,2,nt,nt
CC(CC(C)(C)N1CC1)=NO,0,-2,2,2,0,nt,nt
CC(N)Cc1c[nH]c2ccc(Cl)cc12 (stereo not drawn),0,-5,-9,-2,80*,0,55*
O=C(c1ccccc1F)N1CCC2(CC1)OCCO2,-1,-1,1,4,7,nt,nt
CN1C(=O)C(=Cc2c(OCc3cnc(Cl)s3)ccc3ccccc23)C(=O)N(C)C1=O,1,-5,3,4,4,nt,nt
CCOC(=O)c1c(C)n(C(C)C)c2ccc(OC(=O)c3ccc(N4C(=O)CCC4=O)cc3)cc12,0,-4,2,-1,16*,0,3
CC(NCc1ccccc1Cl)C(O)c1ccccc1 (stereo not drawn),-1,-8,-8,-10,-2,nt,nt
CC12CCC3c4ccc(OC(=O)N(CCCl)CCCl)cc4CCC3C1CCC2O (stereo not drawn),0,-3,-3,-4,-6,nt,nt
SMILES,MsrA inhibitor,MsrA act,GC-B act,NPR1 activator,m5-HT2A agonist,MOR ag counter,m5-HT2A ag conf
CCC(c1nnnn1-c1ccc(OC)cc1)N1CCC(n2c(=O)[nH]c3ccccc32)CC1 (stereo not drawn),-1,0,-2,2,3,nt,nt
COC(=O)[C@@]1(Sc2ccc(C)cc2)CC(=O)N(P(=O)(OC)OC)[C@@H]1c1ccccc1,-1,-1,-2,-6,3,nt,nt
CCCN(CCC)C1CCc2cccc(O)c2C1 (stereo not drawn),-1,-2,10,2,53*,-1,92*
COc1cc(C(=O)N/N=C/C23CC[C@@H](O)CC2(O)CC[C@@H]2[C@@H]3CCC3(C)C(C4=CC(=O)OC4)CCC23O)ccc1O (stereo partly drawn),0,-3,2,0,15*,0,-3
Clc1cccc(CNCCc2ccc3c(c2)OCO3)c1,-1,-2,-9,-15,32*,0,8
Clc1ccc(N2CCNCC2)nn1,0,-2,-2,-1,15*,-1,0
Clc1ccc2[nH]c3c(c2c1)CCNC3,0,-4,1,5,16*,0,9
CN1C(=O)N(C)C(=O)C2(Cc3cc(NC(=O)c4ccc(F)cc4)ccc3N3CCCC32)C1=O (stereo not drawn),0,-8,3,-3,8,nt,nt
C=CCN1CC[C@]23c4c5ccc(O)c4O[C@H]2C(=O)CC[C@@]3(O)[C@H]1C5,2,-2,1,4,5,nt,nt
O=C(NCNC(=O)NC1C(=O)NC(=O)N1CO)NC1C(=O)NC(=O)N1CO (stereo not drawn),0,-9,2,4,17*,0,1
C[C@@H]1O[C@@H](O[C@@H]2C=C3CC[C@@H]4C(CC[C@]5(C)[C@@H](c6ccc(=O)oc6)CC[C@]45O)[C@@]3(C)CC2)[C@H](O)[C@H](O)[C@H]1O (stereo partly drawn),0,-3,4,0,18*,6.3*,9
CCCCCSc1cc(OC)c(CCNC)cc1OC,-1,-1,-4,-2,15*,0,6
CC(C)(C)C(=O)N1Cc2ccccc2-n2nncc2C1,-1,-9,4,4,1,nt,nt
Oc1ccc(C2=CCNCC2)cc1O,1,-4,-8,-4,36*,0,117*
COc1ccc(OC(=O)N(C)C[C@@H]2OCc3cnnn3CCCC(=O)N([C@H](C)CO)C[C@H]2C)cc1,2,-5,-1,5,-2,nt,nt
